MRP1 act: activates MRP-1; viability increase, % at 10 µM; H69AR cells + doxorubicin, viability rescue, CellTiter-Glo; 0.61% of 140,000 active;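 active means viability gain under doxorubicin at or above a set limit, the compound median plus 3 SD, cut at about 4.7% in these data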;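 further: MRP-1 overexpressing cells given doxorubicin 25 µM after compound pretreatment; 18-22 h compound pretreatment then 72 h with doxorubicin before readout; 0% = doxorubicin-only wells and 100% = vehicle-treated cells without doxorubicin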
CYP2C19 act: cytochrome P450 2C19 (human) activation; P33261; recombinant CYP2C19, luciferin-H EGE luminescence; hits give high values; 0 = fully inhibited enzyme, 1 = untreated enzyme; activation factor at 5 µM; 96,000 tested, under 10 active; AID 1025;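 active means activation factor of at least 2 at 5 µM in the primary screen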;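 further: 0 = wells with 2.5 mM tranylcypromine and 1 = vehicle-only wells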
Target sequence (P33261 whole entry, looked up): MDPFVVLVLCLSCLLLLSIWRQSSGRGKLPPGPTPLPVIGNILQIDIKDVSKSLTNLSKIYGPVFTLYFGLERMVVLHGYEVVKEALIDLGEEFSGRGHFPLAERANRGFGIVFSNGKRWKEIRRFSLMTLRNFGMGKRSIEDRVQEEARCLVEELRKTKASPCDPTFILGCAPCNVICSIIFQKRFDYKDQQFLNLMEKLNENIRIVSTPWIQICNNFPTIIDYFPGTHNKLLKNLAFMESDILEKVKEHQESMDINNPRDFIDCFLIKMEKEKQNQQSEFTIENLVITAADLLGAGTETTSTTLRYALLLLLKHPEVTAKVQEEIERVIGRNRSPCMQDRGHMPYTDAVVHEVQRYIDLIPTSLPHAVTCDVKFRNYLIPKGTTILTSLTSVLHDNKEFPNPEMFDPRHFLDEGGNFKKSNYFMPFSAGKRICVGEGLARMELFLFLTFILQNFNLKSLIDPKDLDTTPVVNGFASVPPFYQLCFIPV
MRP resist rev: reverses drug resistance mediated by MRP; H69AR cells + 2 uM doxorubicin, CellTiter-Glo, 72 h; differential viability (reversal), % at 10 µM; 0.04% of 85,000 active;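 active means viability drop by adding the cancer drug above about 55%, with treated viability meeting a 40% cutoff, limit read from the data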;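 further: viability without doxorubicin minus viability with 2 µM doxorubicin for each compound; larger differential means the compound sensitizes cells more to doxorubicin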
CYP2C9 inhib: blocks human cytochrome P450 2C9. P11712. CYP2C9 Supersomes, luciferin-H conversion, luminescence. inhibition, % at 5 µM. 20% of 96,000 active;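 active means blocking of liver enzyme CYP2C9 beyond about 50% at 5 µM, limit read from the data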
CYP2C9 act: activators of human CYP2C9 | P11712 | recombinant CYP2C9, luciferin-H conversion, luminescence; hits give high values; factor 1 = untreated enzyme, 0 = blocked | activation factor at 5 µM | 1.4% of 96,000 active | AID 1024;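 active means activation factor of 2 or more for CYP2C9 at a 5 µM dose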;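 further: 0 = sulfaphenazole-blocked wells and 1 = vehicle-only wells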
CYP2C19 inhib: human CYP2C19 inhibition | P33261 | CYP2C19 Supersomes, luciferin-H EGE luminescence, 30 min | inhibition, % at 5 µM | 21% of 96,000 active;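 active means CYP2C19 inhibition above a set limit at 5 µM in the primary screen, cut at about 50% in these data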;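 further: plate controls were negative control wells for no effect and 2.5 mM tranylcypromine positive control for full effect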
* = called active by the depositor; x = not tested or not shown. Compounds with a hit are over-represented: about 21% of the library has one in this group of screens.

SMILES	MRP1 act	CYP2C19 act	MRP resist rev	CYP2C9 inhib	CYP2C9 act	CYP2C19 inhib
O=S(=O)(Nc1ccc2c(c1)nc1n2CCN(Cc2ccccc2)C1)c1ccccc1	-1.5	x	-5.9	x	x	x
CCCS(=O)(=O)c1c(S(=O)(=O)CCC)c2c(N)cccn2c1C(=O)c1ccccc1	-1.1	0.6	1.4	74.6*	0.3	40.0
CCN(CC)CCOC(=O)c1ccc2c(c1)OCCO2	1.0	0.9	1.1	1.7	1	8.0
Cc1ccnc(NC(=O)COc2ccc3oc4c(c3c2)CCCC4)c1	5.2*	x	x	x	x	x
COc1cc2c(cc1OC)C(COc1ccc(F)cc1)N(C(=O)c1ccco1)CC2 (centres undefined)	-1.3	0.1	5.2	75.6*	0.2	86.2*
Cc1ccc(S(=O)(=O)N2CCCC(C(=O)N(Cc3cccs3)C3CC3)C2)cc1 (centres undefined)	1.4	0	11.5	-50.5	1.5	98.9*
CCOC(=O)c1cnc(SC)nc1N	-0.2	0.6	0.2	12.5	0.9	36.1
Brc1ccc(-c2nnc(-c3cccnc3)c3conc23)cc1	x	x	-11.4	x	x	x
Cc1nnsc1C(=O)Nc1cccc(Cl)c1Cl	-2.0	x	3.3	x	x	x
Cc1cc(C)c(S(=O)(=O)N(C)Cc2cnn(C)c2)c(C)c1	-2.8	0.1	8.6	-97.0	2*	87.6*
O=C(Nc1ccc(F)c(F)c1)c1ccc2c(c1)OCO2	2.1	0.1	-14.9	48.6	0.5	94.0*
CCCn1nc(NC(=O)c2cccs2)c2cc3ccccc3nc21	-0.1	0.7	-5.2	48.1	0.5	25.6
O=C(N/N=C/c1ccncc1)c1ccccc1	-1.0	0.7	x	3.2	1	33.3
Cc1nn(-c2ccccc2)c(OC(=O)c2cccs2)c1S(=O)(=O)c1ccc([N+](=O)[O-])cc1	-1.5	0.5	-1.5	99.4*	0	47.1
COc1ccc(CC(=O)NNc2ncnc3c2cnn3-c2ccc(C)cc2)cc1OC	0.9	x	x	x	x	x
Cc1nc(S(=O)(=O)c2ccc(Cl)cc2Cl)nc2c1CCC2	-1.4	0.7	x	-38.1	1.4	26.1
Cc1ccc(/C=C2\C(=O)Nc3ccccc32)o1	-5.1	x	x	x	x	x
O=C(c1ccc2c(=O)n(Cc3ccco3)c(=S)[nH]c2c1)N1CCN(Cc2ccccc2)CC1	-3.0	0.4	24.7	70.1*	0.3	57.1*
O=C1c2ccccc2C(=O)N1CCSC(=S)N1CCOCC1	0.1	0.5	x	24.5	0.8	54.6*
COC(=O)c1c(C(=O)OC)c2cc(C)ccn2c1Cl	0.5	0.5	-13.6	54.1*	0.5	46.7
O=C(OCC(=O)N1CCCc2ccccc21)c1ccc(Br)o1	-0.1	0.1	3.8	50.9*	0.5	85.4*
CCn1c(-c2csc(-c3ccccc3)n2)n[nH]c1=S	-1.0	1	-3.7	5.7	0.9	-1.2
COc1ccc(NC(=O)CSc2nc3ccccc3cc2Cc2ccccc2)cc1	-0.4	0.1	x	33.2	0.7	85.2*
c1ccc(CNc2nc(CN3CCOCC3)nc3scc(-c4ccccc4)c23)cc1	-2.0	x	x	x	x	x
Cc1cc(C)n(CC2CC(=O)N(c3ccc(Cl)c(Cl)c3)C2=O)n1 (centres undefined)	-0.6	0	10.8	76.8*	0.2	98.8*
SMILES	MRP1 act	CYP2C19 act	MRP resist rev	CYP2C9 inhib	CYP2C9 act	CYP2C19 inhib
O=C(NCc1ccc2c(c1)OCO2)c1ccc(COc2cccc(Cl)c2)o1	2.7	0.4	9.1	88.2*	0.1	64.1*
OC1CN=C2C=CC=CN2C1 (centres undefined)	0.4	1	14.1	7.5	0.9	-2.7
O=C1NC2(CCCCC2)NN1c1ccccc1	-1.4	0.6	-8.7	-16.8	1.2	41.5
CCOc1cc(CNCCCN2CCOCC2)cc(Br)c1OCC(=O)Nc1cccc(C(F)(F)F)c1	-6.9	0.9	x	8.7	0.9	11.6
CCOC(=O)c1ccccc1NC(=O)CCNC(=O)Cn1cnc2ccccc2c1=O	-3.8	1	8.7	51.6*	0.5	-3.1
COc1ccc(Cn2nnnc2C(c2ccc(F)cc2)N2CCN(C3CCCC3)CC2)cc1 (centres undefined)	-3.7	0.1	-7.2	35.9	0.6	88.2*
COc1ccc(CCNC(=O)CSc2nc(N)c3c(C)c(C)oc3n2)cc1OC	-2.0	0.4	1.9	40.2	0.6	62.4*
COc1cc2c(cc1OC)-c1cc(Nc3ccc4c(c3)OCCO4)nc(=O)n1CC2	-0.8	0.6	-5.3	66.9*	0.3	36.5
CCOc1ccc(/C=N/n2cnnc2)cc1	-1.1	0.2	x	43.3	0.6	81.7*
Cc1ccc2nc3c(cc(C(=O)NCCCn4ccnc4)n3C)c(=O)n2c1	-0.9	0.1	5.8	89.6*	0.1	88.7*

Compound activity deposited in PubChem by several laboratories.
